A number with no mark means an inactive call. Inconclusive results are not listed. The source made the active and inactive calls. Unless noted, calls come from the whole dose curve.

Sequence of Glucocorticoid receptor (Homo sapiens) (P04150 whole entry, looked up): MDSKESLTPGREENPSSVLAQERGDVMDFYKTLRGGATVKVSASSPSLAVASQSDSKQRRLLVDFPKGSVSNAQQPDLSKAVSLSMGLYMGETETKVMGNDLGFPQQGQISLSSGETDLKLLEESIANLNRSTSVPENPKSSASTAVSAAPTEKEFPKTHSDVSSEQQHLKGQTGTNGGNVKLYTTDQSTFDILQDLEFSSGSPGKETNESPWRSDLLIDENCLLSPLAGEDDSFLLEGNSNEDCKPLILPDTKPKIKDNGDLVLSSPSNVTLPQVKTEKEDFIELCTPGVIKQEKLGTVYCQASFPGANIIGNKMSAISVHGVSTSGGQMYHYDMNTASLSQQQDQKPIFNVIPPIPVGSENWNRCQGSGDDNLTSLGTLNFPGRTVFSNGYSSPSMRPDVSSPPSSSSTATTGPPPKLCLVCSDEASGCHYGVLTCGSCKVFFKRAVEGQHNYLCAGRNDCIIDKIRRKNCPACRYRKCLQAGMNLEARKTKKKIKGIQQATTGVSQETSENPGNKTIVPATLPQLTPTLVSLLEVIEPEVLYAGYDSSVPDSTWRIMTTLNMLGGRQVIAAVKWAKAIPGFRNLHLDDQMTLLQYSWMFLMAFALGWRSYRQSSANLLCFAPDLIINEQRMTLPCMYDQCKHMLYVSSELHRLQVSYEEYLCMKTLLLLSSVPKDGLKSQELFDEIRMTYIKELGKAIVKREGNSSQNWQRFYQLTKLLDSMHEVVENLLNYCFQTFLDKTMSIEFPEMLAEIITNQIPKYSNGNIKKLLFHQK

System in the first assay: not listed separately
As to the kind of experiment: Stat Signaling Pathway (AID 446; active = well fitted curve in either direction with a large enough effect, not every such curve was filed as active;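 note: ME-180 cervical cancer cells given 40 pM IL-6 alongside compound; SIE-controlled beta-lactamase reporter measured as 460/530 nm FRET emission ratio; % is set by controls: 0 for no effect and ±100 for the full control effect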). Particulars: ME-180 (cervical carcinoma) SIE beta-lactamase reporter, IL-6 stimulated, 5 h; at 7.69 µM (top of the series) unless noted. In short, it runs like this:
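Emission at 460 and 530 nm (excitation 405 nm) reports SIE-controlled beta-lactamase in ME-180 cells. Cells received compound with 40 pM IL-6 for 5 hrs at 37 C; data scaled between 300 pM IL-6 and 125 nM JAK-inhibitor controls.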
`COc1cccc(Cn2c(=O)c(-c3ccc(Cl)cc3)nc3cnc(N(C)C)nc32)c1`: the activity, negative = inhibition was 215% [activator] (active).

`O=C(Nc1cccc(F)c1)N1CCC2(CC1)CCN(C(=O)c1cccc(F)c1)CC2`: the activity, negative = inhibition was -6.46%.

With `COc1ccc(C(=O)N2CCC[C@@]3(CCN(C(=O)Nc4cccc(F)c4)C3)C2)cc1`, the activity, negative = inhibition was -4.78%.

Consider `Cn1cccc1C(=O)N1CCC2(CC1)CN(C(=O)Nc1cccc(C#N)c1)C2`, for which the activity, negative = inhibition was -3.02%.

With `COC(=O)N1CCC[C@@]2(CCN(Cc3cc(C(F)(F)F)cc(C(F)(F)F)c3)C2)C1`, the activity, negative = inhibition was -8.1%.

For `COc1cccc(Cn2c(=O)c(-c3ccc(F)c(F)c3)nc3cncnc32)c1`, the activity, negative = inhibition was 2.07%.

As to `Cc1noc(C)c1C(=O)N1CCC2(CCCN(c3ncccn3)C2)CC1`, the activity, negative = inhibition is -4.43%.

Take `O=c1c(-c2ccc(F)cc2)nc2cnc(Nc3ccccc3)nc2n1C1CC1`: the activity, negative = inhibition is -3.65%.

Take `COc1ccc(-c2nc3cnc(OC)nc3n(Cc3cccc(OC)c3)c2=O)cc1`: the activity, negative = inhibition was 27.2%.

The next assay has as its target Glucocorticoid receptor (Homo sapiens) (UniProt P04150). The experiment in a line: GR-GFP Redistribution (AID 450;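 active = compounds whose dose series gives a full or clear partial fitted curve of increased nuclear translocation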; note: potency is the fitted concentration of half-maximal effect). The settings on record: U2OS GR-GFP nuclear translocation, laser cytometry, 2 h.
`COCCn1c(=O)cnc2cnc(OCc3ccccc3)nc21`: the Potency was above 9.22 µM.

Turning to `Cc1nc2cnc(OCc3ccccc3)nc2n(CCC#N)c1=O`, the Potency was above 9.22 µM.

As to `Cc1cnc(CNc2ncnc3ccc(-c4ccccc4C#N)cc23)cn1`, the Potency is above 46 µM.

In the case of `O=c1c(-c2cccc(F)c2)nc2cncnc2n1Cc1ccccc1`, the Potency is above 9.22 µM.

Regarding `COc1ccc(Oc2ncc3ncc(=O)n(Cc4cccc(OC)c4)c3n2)cc1`, the Potency was above 9.22 µM.

As to `COc1ccccc1CCn1c(=O)c(C)nc2cncnc21`, the Potency is above 9.22 µM.

As to `COc1ccc(Oc2ncc3nc(C)c(=O)n(C4CC4)c3n2)cc1`, the Potency was above 9.22 µM.

With `COCCn1c(=O)c(-c2ccc(OC)cc2)nc2cnc(Oc3ccc(OC)cc3)nc21`, the Potency was above 9.22 µM.

Regarding `COc1ccc(-n2c(=O)c(-c3ccc(F)cc3)nc3cnc(OC)nc32)cc1`, the Potency was above 9.22 µM.

`COc1cccc(Cn2c(=O)c(-c3cccs3)nc3cnc(Nc4ccccc4)nc32)c1`: the Potency is above 9.22 µM.

Regarding `COc1cccc(Cn2c(=O)c(-c3cccc(F)c3)nc3cncnc32)c1`, the Potency is above 9.22 µM.

On to `O=c1c(-c2cccc(Cl)c2)nc2cncnc2n1Cc1ccc(F)cc1`, for which the Potency was above 9.22 µM.

In the case of `COc1cccc(Cn2c(=O)c(-c3cccc(Cl)c3)nc3cncnc32)c1`, the Potency is above 9.22 µM.

On to `O=c1c(-c2ccc(Cl)cc2)nc2cncnc2n1Cc1ccccc1`, for which the Potency is above 9.22 µM.

Turning to `COc1ccc(-c2nc3cnc(OC)nc3n(C3CC3)c2=O)cc1`, the Potency was above 9.22 µM.

Take `O=c1c(-c2ccc(F)c(F)c2)nc2cncnc2n1Cc1ccc(F)cc1`: the Potency is above 9.22 µM.

On to `COc1cccc(Cn2c(=O)c(-c3ccc(Cl)cc3)nc3cnc(N(C)C)nc32)c1`, for which the Potency is above 9.22 µM.

Consider `COc1cccc(Cn2c(=O)c(-c3ccc(F)c(F)c3)nc3cncnc32)c1`, for which the Potency was above 9.22 µM.

For the compound `O=c1c(-c2ccc(F)cc2)nc2cnc(Nc3ccccc3)nc2n1C1CC1`, the Potency was above 9.22 µM.

As for `COc1ccc(-c2nc3cnc(OC)nc3n(Cc3cccc(OC)c3)c2=O)cc1`, the Potency is above 9.22 µM.

Another assay shares this target. The experiment in a line: GR-EFC Redistribution (AID 451). Note: potency is the fitted concentration of half-maximal effect. Particulars: CHO-K1 GR-EFC translocation, beta-gal luminescence, 2 h. In short, it runs like this: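 Translocation of GR-ED fusion to nuclear EA restores b-gal, read by luminescence after 1 h room-temperature detection. Engineered CHO-K1 biosensor cells, 1,000/well, exposed 2 h at 37 C to titrations up to 46 uM final.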
`COCCn1c(=O)cnc2cnc(OCc3ccccc3)nc21`: the Potency is above 46 µM.

In the case of `COc1ccc(NC(=O)N2CC3(CCN(C(=O)c4cccc(F)c4)CC3)C2)cc1`, the Potency is above 46 µM.

For `COc1ccc(C(=O)N2CCC[C@@]3(CCN(Cc4ccccc4OC)C3)C2)cc1`, the Potency is above 46 µM.

Regarding `Cc1nc2cnc(OCc3ccccc3)nc2n(CCC#N)c1=O`, the Potency was above 46 µM.

Regarding `Cc1cnc(CNc2ncnc3ccc(-c4ccccc4C#N)cc23)cn1`, the Potency was above 46 µM.

Take `COC(=O)N1CCC2(CCN(C(=O)Nc3ccc(OC)cc3)CC2)CC1`: the Potency is above 46 µM.

`O=c1c(-c2cccc(F)c2)nc2cncnc2n1Cc1ccccc1`: the Potency is above 46 µM.

In the case of `COc1ccc(C(=O)N2CCC3(CC2)CCN(c2cccc(-c4ccccc4)c2)CC3)cc1`, the Potency is above 46 µM.

Take `COc1ccc(Oc2ncc3ncc(=O)n(Cc4cccc(OC)c4)c3n2)cc1`: the Potency was above 46 µM.

Turning to `COCC(=O)N1CCC2(CCN(Cc3cc(C(F)(F)F)cc(C(F)(F)F)c3)CC2)CC1`, the Potency was above 46 µM.

Take `O=C(c1csnn1)N1CCC2(CCCN(c3ncccn3)C2)CC1`: the Potency is above 46 µM.

In the case of `O=C(Nc1ccccc1)N1CCC2(CCNCC2)CC1`, the Potency is above 46 µM.

Take `COc1ccccc1CCn1c(=O)c(C)nc2cncnc21`: the Potency was above 46 µM.

On to `N#Cc1ccc(CN2CC3(CCN(C(=O)c4csnn4)CC3)C2)cc1`, for which the Potency is above 46 µM.

As to `COc1ccc(Oc2ncc3nc(C)c(=O)n(C4CC4)c3n2)cc1`, the Potency was above 46 µM.

As for `COCCn1c(=O)c(-c2ccc(OC)cc2)nc2cnc(Oc3ccc(OC)cc3)nc21`, the Potency was above 46 µM.

On to `COc1ccc(C(=O)N2CCC[C@@]3(CCN(C)C3)C2)cc1`, for which the Potency was above 46 µM.

On to `N#Cc1cccc(NC(=O)N2CC[C@@]3(CCCN(C(=O)c4csnn4)C3)C2)c1`, for which the Potency is above 46 µM.

Turning to `COc1ccc(-n2c(=O)c(-c3ccc(F)cc3)nc3cnc(OC)nc32)cc1`, the Potency was above 46 µM.

As to `COc1cccc(Cn2c(=O)c(-c3cccs3)nc3cnc(Nc4ccccc4)nc32)c1`, the Potency is above 46 µM.

For the compound `COc1cccc(Cn2c(=O)c(-c3cccc(F)c3)nc3cncnc32)c1`, the Potency is above 46 µM.

As to `CS(=O)(=O)N1CCC2(CCCN(Cc3cc(C(F)(F)F)cc(C(F)(F)F)c3)C2)CC1`, the Potency is above 46 µM.

In the case of `N#Cc1ccc(CN2CC[C@@]3(CCCN(C(=O)c4ccco4)C3)C2)cc1`, the Potency was above 46 µM.

As for `O=c1c(-c2cccc(Cl)c2)nc2cncnc2n1Cc1ccc(F)cc1`, the Potency was above 46 µM.

`Cc1cccc(CNc2ncncc2-c2cccc(NS(C)(=O)=O)c2)c1`: the Potency is above 46 µM.

For `CC(=O)N1CCC2(CC1)CCN(C(=O)Nc1cccc(C#N)c1)CC2`, the Potency is above 46 µM.

Regarding `COc1cccc(Cn2c(=O)c(-c3cccc(Cl)c3)nc3cncnc32)c1`, the Potency is above 46 µM.

For `O=c1c(-c2ccc(Cl)cc2)nc2cncnc2n1Cc1ccccc1`, the Potency was above 46 µM.

Regarding `COc1ccc(-c2nc3cnc(OC)nc3n(C3CC3)c2=O)cc1`, the Potency was above 46 µM.

As to `O=c1c(-c2ccc(F)c(F)c2)nc2cncnc2n1Cc1ccc(F)cc1`, the Potency is above 46 µM.

On to `O=C(c1cccc(F)c1)N1CCC2(CC1)CN(C(c1ccccc1)c1ccccc1)C2`, for which the Potency is above 46 µM.

Turning to `COc1cccc(Cn2c(=O)c(-c3ccc(Cl)cc3)nc3cnc(N(C)C)nc32)c1`, the Potency was above 46 µM.

For `O=C(Nc1cccc(F)c1)N1CCC2(CC1)CCN(C(=O)c1cccc(F)c1)CC2`, the Potency is above 46 µM.

Take `COc1ccc(C(=O)N2CCC[C@@]3(CCN(C(=O)Nc4cccc(F)c4)C3)C2)cc1`: the Potency is above 46 µM.

For `Cn1cccc1C(=O)N1CCC2(CC1)CN(C(=O)Nc1cccc(C#N)c1)C2`, the Potency was above 46 µM.

Turning to `COC(=O)N1CCC[C@@]2(CCN(Cc3cc(C(F)(F)F)cc(C(F)(F)F)c3)C2)C1`, the Potency was above 46 µM.

Consider `COc1cccc(Cn2c(=O)c(-c3ccc(F)c(F)c3)nc3cncnc32)c1`, for which the Potency is above 46 µM.

Take `Cc1noc(C)c1C(=O)N1CCC2(CCCN(c3ncccn3)C2)CC1`: the Potency was above 46 µM.

In the case of `O=c1c(-c2ccc(F)cc2)nc2cnc(Nc3ccccc3)nc2n1C1CC1`, the Potency is above 46 µM.

Regarding `COc1ccc(-c2nc3cnc(OC)nc3n(Cc3cccc(OC)c3)c2=O)cc1`, the Potency is above 46 µM.

These data come from PubChem BioAssay (NCATS).
